# Reference: PubChem BioAssay (NCI)
# “And” between values parts separate entries of the source, which are not always exact repeats. Equal entries are not always repeated. This is part of a sample that, as a whole, favours compounds with a hit. Of some 83,000 tested, about 20% had one in any assay.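 Note: values are percent growth. 100 is the growth of untreated cells, values between 100 and 0 indicate rising inhibition; between -100 and 0 indicates cell death.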 The source made the active and inactive calls. Rule for the calls: active = growth percent below 10; inactive = the rest.
# Tested on: MCF7 breast
# Assay: NCI-60 one-dose screen, 48 h (100 = growth as untreated, 0 = no growth, -100 = all killed)
# Details: 10 µM unless noted
row,SMILES,growth
1,CCCCCCCCCc1cc(=O)c2c(O)cc(O)cc2o1,-86.1% [100 µM] (active) and -45.1% [100 µM] (active)
2,CC(=O)OC(C)c1cc2c(s1)C(=O)c1ccsc1C2=O (configuration not stated),-61.2% [100 µM] (active) and -98.9% [100 µM] (active)
3,Cc1ccnc2[nH]c(-c3ccc(F)cc3)cc(=O)c12,22.1% [100 µM] (inactive) and 5.04% [100 µM] (active)
4,CC(=O)O[C@@H]1C[C@@]2(C)[C@@H]3CC=C4[C@@H](C[C@H](O)C(=O)C4(C)C)[C@]3(C)C(=O)C[C@]2(C)[C@H]1[C@@](C)(O)C(=O)/C=C/C(C)(C)OC(C)=O,-52.5% [100 µM] (active) and -100% [100 µM] (active)
5,Cc1sccc1C(=S)Nc1ccc(Cl)c(/C=N/OC(C)(C)C)c1,-73.5% [100 µM] (active) and -46.7% [100 µM] (active)
6,CC(=O)Oc1ccc2ccc(=O)oc2c1OC(C)=O,-69.1% [100 µM] (active) and -65% [100 µM] (active)
7,CCOC(=O)C1(C#N)C(=O)c2cc[n+](CC[n+]3ccc4c(c3)C(=O)C(C#N)(C(=O)OCC)C4=O)cc2C1=O (configuration not stated),88.7% [100 µM] (inactive) and 89.4% [100 µM] (inactive)
8,CC(C)(C)O/N=C/c1cc(NC(=S)c2ccsc2)ccc1Cl,-74.5% [100 µM] (active) and -71.7% [100 µM] (active)
9,N#C/C(=C\c1ccccc1)C(=O)Nc1nnc(-c2ccccc2)o1,33.4% [100 µM] (inactive) and 3.23% [100 µM] (active)
10,CC12NC(=C(C#N)C#N)C(C#N)=C3NC(N)=C(C#N)C(=C31)Oc1ccccc12 (configuration not stated),17.3% [100 µM] (inactive) and -45.9% [100 µM] (active)
11,O=c1cc(-c2ccc(O)cc2)oc2cc(O[C@@H]3O[C@H](CO)[C@@H](O)[C@H](O)[C@H]3O)cc(O)c12,38.3% [100 µM] (inactive) and 0.613% [100 µM] (active)
12,CC1(C)CC2(C)OC(=N)C1(C#N)C2(C#N)C#N (configuration not stated),-56.8% [100 µM] (active) and -71.8% [100 µM] (active)
13,COc1cc2c(cc1O)Cc1c-2[n+](C)cc2cc(OC)c(OC)cc12,19.5% [100 µM] (inactive) and 0.687% [100 µM] (active)
14,CN(C)CCNc1ccc(NCC[N+](C)(C)Cc2ccc([N+](=O)[O-])cc2)c2c1C(=O)c1c(O)ccc(O)c1C2=O,24.2% [100 µM] (inactive) and -30.3% [100 µM] (active)
15,O=c1c2ncn(C3CCCCO3)c2n(-c2ccccc2)c(=S)n1-c1ccccc1 (configuration not stated),43.5% [100 µM] (inactive) and 61.3% [100 µM] (inactive)
16,O=C(O)c1cnccc1-c1cc(=O)[nH]n1-c1ccccc1,29.1% [100 µM] (inactive) and 3.22% [100 µM] (active)
17,Nc1cc2c3c(cccc3c1)C(=O)N(c1ccc(OCCN3CCCC3)cc1)C2=O,-78.2% [100 µM] (active) and -100% [100 µM] (active)
18,O=[N+]([O-])c1cccc(-c2ncnc(-c3cccc([N+](=O)[O-])c3)n2)c1,55.1% [100 µM] (inactive) and 68.9% [100 µM] (inactive)
19,C=C1C(=O)OC2/C=C(\CO)C(OC(C)=O)CC(O)/C(C)=C/C(OC(=O)C(C)CC)C12 (configuration not stated),-87% [100 µM] (active) and -86.7% [100 µM] (active)

row,SMILES,growth
1,O=c1[nH]c(=O)n(C2CC(O)C(CO)O2)cc1Br (configuration not stated),29% [100 µM] (inactive) and -14.9% [100 µM] (active)
2,Oc1ccccc1-c1n[nH]c(-c2ccccc2O)n1,-10.7% [100 µM] (active) and -76.4% [100 µM] (active)
3,C=C1CC(O)C2C(=C)C(=O)OC2C2C(C)C(=O)CC12 (configuration not stated),-76.9% [100 µM] (active) and -61.7% [100 µM] (active)
4,CC(=O)c1cc2c(s1)C(=O)c1ccsc1C2=O,-62.9% [100 µM] (active) and -100% [100 µM] (active)
5,CC(=O)c1cc2c(s1)C(=O)c1sccc1C2=O,-67.2% [100 µM] (active) and -100% [100 µM] (active)
6,NC(=O)c1[nH]cnc1/N=N/SCC(N)C(=O)O (configuration not stated),45.4% [100 µM] (inactive) and 15.8% [100 µM] (inactive)
7,O=C1c2c(O)ccc(O)c2C(=O)c2c(NCCNC(=O)C(O)C(O)C(O)C(O)CO)ccc(NCCNC(=O)C(O)C(O)C(O)C(O)CO)c21 (configuration not stated),-95.5% [100 µM] (active) and -100% [100 µM] (active)
8,C[C@]12CC[C@@H]3c4cc(Br)c(O)c(Br)c4CC[C@H]3[C@@H]1CC(Br)C2=O (some centres not stated),-71.4% [100 µM] (active) and -70.2% [100 µM] (active)
9,O=C1N(c2ccccc2)N=C2c3ccncc3C3=NN(c4ccccc4)C(=O)C123 (configuration not stated),28.9% [100 µM] (inactive) and -33.6% [100 µM] (active)
10,O=c1c(-c2ccc3c(c2)OCO3)coc2c3c(ccc12)OCO3,-45% [100 µM] (active) and -62.5% [100 µM] (active)
11,NC1=NN(c2ccccc2)C2(c3ccncc3C(=O)O)C1C(N)=NN2c1ccccc1 (configuration not stated),69.3% [100 µM] (inactive) and 90.4% [100 µM] (inactive)
12,CC#CC#C/C=C1/C=CC2(CCCCO2)O1 (configuration not stated),53.8% [100 µM] (inactive) and 0.753% [100 µM] (active)
13,CCOc1cc2c(cc1O)C(=O)C[C@@H]1[C@@H]2CC[C@]2(C)[C@@H](O)CC[C@@H]12,4.23% [100 µM] (active) and -100% [100 µM] (active)
14,CC(O)c1cc2c(s1)C(=O)c1c(C(C)O)csc1C2=O (configuration not stated),-78.4% [100 µM] (active) and -81.9% [100 µM] (active)
15,CC(=O)c1cc2c(s1)C(=O)c1scc(C(C)=O)c1C2=O,-68.6% [100 µM] (active) and -79.8% [100 µM] (active)
16,CC(C)(C)N/N=C(\C(=O)Nc1ccc([N+](=O)[O-])cc1[N+](=O)[O-])c1nc2ccc([N+](=O)[O-])cc2[nH]c1=O,56.5% [100 µM] (inactive) and 7.04% [100 µM] (active)
17,COc1cc(CC2c3cc(OC)c(OC)cc3CCN2C)c(Oc2cc3c(cc2OC)-c2c(O)c(OC)cc4c2C(C3)N(C)CC4)cc1OC (configuration not stated),20.4% [100 µM] (inactive) and -77.4% [100 µM] (active)
18,CCC1CC(C)C(O)/C=C/C=C/CC(C)OC(=O)CC(O)C(OC)C1OC1OC(C)CC(O)(C(C)=O)C1O (configuration not stated),32% [100 µM] (inactive) and 5.08% [100 µM] (active)
